Nrf2 block = Nrf2 qHTS screen for inhibitors | Potency, µM (highest dose often 46 µM), without a hit: top-dose activity change, negative = inhibition, most hits filed as inhibitors | 360,000 compounds, 2.1% hits | A549 ARE-Fluc reporter, luciferase luminescence, 18-24 h; note: % is set by controls: 0 for no effect and ±100 for the full control effect; nearly all actives have a fitted effect of over 60% in size
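Nrf2 activity is the BugLite luminescence, read 15 min after reagent at room temperature, following CellTiter-Fluor cytotoxicity readout (30 min, 37C). Compound titrations were applied for 18-24 h to 5000 A549 ARE_Fluc cells/well in 5% FBS OPTI-MEM.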
A549 tox-1 = Nrf2 qHTS screen for inhibitors: counterscreen for cytotoxicity; A549 ARE-Fluc cells, CellTiter-Fluor viability, 18-24 h; Potency, µM (titrated, usually from 46 µM), without a hit: at the highest dose activity change, negative = cytotoxicity, usual class: inhibitors; 390,000 compounds, 0.16% hits; AID 504648, 2011; note: % is set by controls: 0 for no effect and ±100 for the full control effect
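A549 ARE-Fluc cells in 5% FBS OPTI-MEM, 5000 cells/well, rested 2 h then exposed to compounds in concentration-response for 18-24 h at 37 °C. Viability by CellTiter-Fluor fluorescence (Ex 405/Em 525) after 30 min; luciferase luminescence (BugLite, 15 min, RT) read afterwards.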
ATXN2 expr inh = Primary qHTS for Inhibitors of ATXN expression. AID 1745845, 2022. 360,000 compounds, 0.72% hits. Potency, µM (highest dose often 57 µM), without a hit: at the highest dose activity change, negative = inhibition, hits mostly inhibitors. HEK-293 ATXN2-luciferase reporter, luminescence, 24 h; note: % is set by controls: 0 for no effect and ±100 for the full control effect; nearly all actives have a fitted effect of over 55% in size
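ATXN2-luciferase reporter cells (luciferase flanked by upstream and downstream ATXN2 gene portions) were treated 24 h at 37 °C with compounds at up to 57 uM. SteadyGlo luminescence gave expression; GF-AFC fluorescence gave viability.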
HepG2 viability = qHTS for Inhibitors of TGF-b: Cytotox Counterscreen. Potency, µM (highest dose often 46.1 µM), for the others: at the top dose activity change, negative = cytotoxicity, actives largely listed as cytotoxic. HepG2 CAGA-GFP viability, ATP luminescence, 18 h. AID 588856, 2011. 410,000 compounds, 0.76% hits
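CellTiter-Glo luminescence gave cytotoxicity after 18 hours at 37 degrees C. The cells were HepG2 CAGA-GFP in 1% FBS DMEM, stimulated with 500 pg/mL TGF-beta after compound addition. %Activity was normalised to no-cell wells (complete cell-killing) and DMSO (no toxicity), and curves were fitted and classified.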
ATXN viability = Viability Counterscreen for Primary qHTS for Inhibitors of ATXN expression; S2 cells (HEK-293 line with an ATXN2-luciferase reporter) viability, CellTiter-Fluor protease fluorescence, 24 h; Potency, µM (top dose mostly 56.7 µM), usual class: cytotoxic; 400,000 compounds, 0.49% hits; note: nearly all actives have a fitted effect of over 40% in size
TGFb SMAD3 inh = qHTS for Inhibitors of TGF-b | Potency, µM (titrated, usually from 46.1 µM), for the others: top-dose activity, negative = inhibition, hits mostly inhibitors | HepG2 CAGA-GFP TGF-b/SMAD3 reporter, GFP fluorescence, 18 h; TGF-beta stimulated, 500 pg/mL final | 410,000 compounds, 1.2% hits | AID 588855, 2011; note: % is set by controls: 0 for no effect and ±100 for the full control effect; nearly all actives have a fitted effect of over 65% in size
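Read-out: total well GFP (ex488/em500-530) summed from mean per-cell fluorescence. Cells: HEPG2 CAGA-GFP, 1% FBS DMEM, 18 h at 37 degrees C with 500 pg/mL final TGF-beta. Unstimulated wells served as the full-inhibition control; stimulated DMSO wells = 0%.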
FLuc counter 3 = Nrf2 qHTS screen for inhibitors: Purified Fluc Biochemical Counterscreen for Hit Validation; shares compounds with Nrf2 block; purified firefly luciferase, luminescence inhibition; Potency, µM (doses to about 57.5 µM), for the others: top-dose activity change, negative = inhibition, most hits filed as inhibitors; 1,400 compounds, 4% hits; note: % is set by controls: 0 for no effect and ±100 for the full control effect; nearly all actives have a fitted effect of over 65% in size
Target sequence (P08659 whole entry, looked up): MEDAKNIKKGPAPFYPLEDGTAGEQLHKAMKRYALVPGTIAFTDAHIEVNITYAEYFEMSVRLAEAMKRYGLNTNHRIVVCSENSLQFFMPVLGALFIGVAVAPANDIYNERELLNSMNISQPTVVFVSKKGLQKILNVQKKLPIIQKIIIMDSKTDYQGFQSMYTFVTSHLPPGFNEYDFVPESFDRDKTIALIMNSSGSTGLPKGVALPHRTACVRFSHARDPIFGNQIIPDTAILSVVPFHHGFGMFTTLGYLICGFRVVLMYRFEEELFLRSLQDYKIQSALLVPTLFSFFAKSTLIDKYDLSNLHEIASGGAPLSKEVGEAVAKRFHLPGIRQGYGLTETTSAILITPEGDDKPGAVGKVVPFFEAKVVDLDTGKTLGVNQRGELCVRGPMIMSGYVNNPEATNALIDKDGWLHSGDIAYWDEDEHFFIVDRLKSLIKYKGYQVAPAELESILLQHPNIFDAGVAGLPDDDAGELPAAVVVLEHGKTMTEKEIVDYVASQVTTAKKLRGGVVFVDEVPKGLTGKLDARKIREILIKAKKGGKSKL
A549 tox-2 = Nrf2 qHTS screen for inhibitors: A549 ARE-Fluc Cytotoxicity Counterscreen for Hit Validation | Potency, µM (highest dose often 46.1 µM), for the others: at the top dose activity change, negative = cytotoxicity, usual class: inhibitors | AID 720523, 2013 | shares compounds with Nrf2 block | A549 ARE-Fluc cells, cytotoxicity counterscreen | 1,400 compounds, 2% hits;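 note: cells exposed to compounds for 18 to 24 hours; % is set by controls: 0 for no effect and ±100 for the full control effect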
Nrf2 ARE inh = Nrf2 qHTS screen for inhibitors: Nrf2 A549 ARE-Fluc Confirmation Assay for Hit Validation; shares compounds with Nrf2 block; A549 ARE-firefly luciferase reporter, luminescence; Potency, µM (top dose mostly 46.1 µM), without a hit: top-dose activity change, negative = inhibition, actives largely listed as inhibitors; 1,400 compounds, 74% hits; AID 720524, 2013; note: % is set by controls: 0 for no effect and ±100 for the full control effect; nearly all actives have a fitted effect of over 65% in size
* marks the source's active call; other numbers are inactive results; i = inactive; ? = inconclusive; . = no result given; ! = not active in a repeat; [ ] = dose if it differs, or a comment. An excerpt weighted towards active compounds, which were near 3.8% of everything screened. Calls come from the whole dose curve; as a rule, active = well fitted curve in the direction sought with a large enough effect; inconclusive = small, poorly fitted or top-dose-only effect, or another doubt; inactive = no such curve, though single readings can be large; an effect the other way counts as inactive or inconclusive. Potency is the fitted concentration of half-maximal effect.

SMILES	Nrf2 block	A549 tox-1	ATXN2 expr inh	HepG2 viability	ATXN viability	TGFb SMAD3 inh	FLuc counter 3	A549 tox-2	Nrf2 ARE inh
COc1ccc(-c2n[nH]c3c2cnc2ccc(F)cc23)cc1	.	-2.2%	26.1%	-13.0%	i	1.1%	.	.	.
Cc1cccc(NC(=O)CSc2nc3ccccc3nc2N2CCCCC2)c1C	2.7%	-2.2%	7.0%	-16.2%	i	14.2%	.	.	.
CC(C)(C)n1ncc2c(=O)n(Cc3ccc(Cl)cc3F)cnc21	.	.	.	-32.2%	.	?	.	.	.
Nc1cc(S(=O)(=O)N2CCOCC2)ccc1Oc1cccc(Br)c1	8.2µM*	-18.5%	-11.6%	-29.4%	i	-11.6%	0.3%	-1.2%	8.2µM*
Cc1cc(N2CCC(C(=O)N3CCN(c4cccc(C)c4C)CC3)CC2)n2ncnc2n1	14.6µM*	10.5%[1.84 µM]	-38.9%	-11.0%	i	-27.3%	.	.	.
CCCC(C)NC(=O)COc1ccc(Sc2ccc(OCC(=O)NC(C)CCC)cc2)cc1 (stereo not given)	3.66µM*	-0.3%	-20.2%	-22.2%	i	-11.9%	3.7%	-0.5%	.
CCCC(=O)NC(c1cccs1)c1cc(Cl)c2cccnc2c1O (stereo not given)	5.17µM*	-17.3%	-22.3%[11.3 µM]	-30.8%	i	?	0.6%	-19.7%	7.31µM*
CCOc1ccc(Cl)cc1-c1cc(C(=O)NCc2ccccc2OC)[nH]n1	.	.	-22.0%	-14.3%	i	17.2%	.	.	.
CC12CCC(=O)C=C1CCC1C3CC(O)C(O)(C(=O)CO)C3(C)CC(O)C12F (stereo not given)	0.103µM*	-1.1%	-4.9%	5.2%	i	33.6%	3.7%	-8.8%	0.0517µM*
O=S(=O)(Nc1ccc(Cc2ccncc2)cc1)c1ccc(Cl)cc1	9.2µM*	-15.8%	-29.3%	-8.3%	i	?	-0.2%	-0.5%	16.4µM*
C[C@H]1O[C@@H](O[C@H]2[C@@H](O)C[C@H](O[C@H]3[C@@H](O)C[C@H](O[C@H]4CC[C@@]5(C)[C@H](CC[C@@H]6[C@@H]5C[C@@H](O)[C@]5(C)[C@@H](C7=CC(=O)OC7)CC[C@]65O)C4)O[C@@H]3C)O[C@@H]2C)C[C@H](O)[C@@H]1O	0.13µM*	?	0.316µM*	-56.4%	?	?	2.1%	?	0.058µM*
O=C1OCCN1C(=O)[C@H]1[C@H](c2ccc(Cl)cc2)C(c2ccc(F)cc2)=NN1c1ccc(Br)cc1	-15.9%	-2.4%	-10.5%	-31.3%	.	-90.8%	.	.	.
C=C(C)c1cccc(C(C)(C)NC(=O)Nc2nncs2)c1	4.9%	2.7%	-4.9%	-12.7%	i	-6.3%	.	.	.
CNc1ccc(C=C2c3ccccc3-c3ccccc32)cc1	.	.	.	-40.0%	.	?	?	-25.3%	3.66µM*
C=CCSc1nnc(-c2sc(-c3ccccc3)nc2C)n1C	12.4%	-4.8%	.	2.0%	.	16.1%	.	.	.
Cc1ccsc1C(=O)N(Cc1cc2ccc(F)cc2nc1N1CCC(O)CC1)CC1CCCO1 (stereo not given)	.	.	.	.	i	.	.	.	.
COc1ccc(N2CCN(c3ncnc4c3[nH]c3ccccc34)CC2)cc1	5.8µM*	-10.0%	?	-2.7%	i	-6.5%	1.3%	-0.4%	2.91µM*
N#Cc1ccccc1Oc1ccc(S(=O)(=O)N2CCCCC2)cn1	23.8%	-1.5%	21.4%	-4.0%	i	-5.3%	.	.	.
CN(C)CCNC(=O)c1cc2c(s1)-c1ccc(Cl)cc1SC2	5.8µM*	4.0%	.	11.2µM*	?	11.2µM*	-1.4%	?	0.013µM*
CC(=O)N(C(C)=O)N1C(=O)C2C3c4ccccc4C(c4ccccc43)C2C1=O (stereo not given)	9.2µM*	?	.	-21.2%	i	?	-27.1%	?	14.6µM*
CCc1ccc(/C=C2/SC(=S)N(CCC(=O)NCCCN3CCOCC3)C2=O)cc1	?	?	73.3%	-30.5%	?	-21.7%	.	.	.
CCn1nc([N+](=O)[O-])c(C(C#N)c2nc3ccccc3n2C)c(Cl)c1=O (stereo not given)	0.1%	-10.2%	-2.9%	3.6%	i	-3.5%	.	.	.
Cc1cc(NC(=O)CSc2nc3c(sc4ccccc43)c(=O)n2CCc2ccccc2)n[nH]1	-27.3%	-9.6%	-22.0%	8.9%	i	-14.4%	.	.	.
Cc1nc(N)nc(N)c1-c1ccc(Cl)c(Cl)c1	?	-5.5%	7.94µM*!	0.631µM*	i	?	2.1%	-11.9%	1.16µM*
CCOC(=O)CSc1nnc2n(-c3ccccc3)c(=O)c3c4c(sc3n12)CC(C(C)(C)C)CC4 (stereo not given)	-12.6%	-6.6%	?	11.2µM*	.	?	.	.	.
CC(C)CCCCCCCCCCCCC(=O)NCC(=O)NC1C(O)C(O)C(Nc2ncnc3nc[nH]c23)OC1C(O)CO (stereo not given)	0.058µM*	0.731µM*	-65.6%	-33.8%	i	?	-0.1%	?	0.013µM*
N/C(CN1CCCCC1)=N\S(=O)(=O)c1cc(Cl)cc(Cl)c1	-10.8%	2.7%	-15.0%	51.1%	i	16.2%	.	.	.
CCOC(=O)c1c(CN2CCNCC2)nc2ccc(Cl)cc2c1-c1ccccc1	3.5%	-11.1%	?	-116.3%	?	15.8µM*	.	.	.
O=C1c2cccc3cc([N+](=O)[O-])cc(c23)C(=O)N1/N=C/c1ccc(O)cc1O	?	23.1µM*	-31.8%	1.3%	i	-5.0%	.	.	.
CS(=O)(=O)Nc1ccc(N2CCN(c3ccc(C(F)(F)F)cn3)CC2)nc1	7.31µM*	-7.5%	-24.0%	0.4%	i	1.9%	.	.	.

Compound activity from PubChem.
